Assay results as given in PubChem BioAssay AID2751 (The Scripps Research Institute Molecular Screening Center, 2010).
Among all 320,000 compounds or so, about 2,200 (0.69%) were called active. Cut-off read from the data, not from the text of the source: active = inhibition above about 43%; inactive = the rest. This excerpt belongs to a sample that is enriched for actives.

These compounds were tested against Prolyl endopeptidase-like (Homo sapiens) (UniProt Q4J6C6) (assay: PREPL enzyme inhibitors, primary screen, biochemical, fluorescence polarization (AID 2751;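 note: 0% = enzyme with DMSO and 100% = wells lacking enzyme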)). Details: recombinant PREPL, fluorescence polarization activity-based probe; at 5.96 µM; active compounds read high.
Chain of Prolyl endopeptidase-like (Homo sapiens) (Q4J6C6 whole entry, looked up): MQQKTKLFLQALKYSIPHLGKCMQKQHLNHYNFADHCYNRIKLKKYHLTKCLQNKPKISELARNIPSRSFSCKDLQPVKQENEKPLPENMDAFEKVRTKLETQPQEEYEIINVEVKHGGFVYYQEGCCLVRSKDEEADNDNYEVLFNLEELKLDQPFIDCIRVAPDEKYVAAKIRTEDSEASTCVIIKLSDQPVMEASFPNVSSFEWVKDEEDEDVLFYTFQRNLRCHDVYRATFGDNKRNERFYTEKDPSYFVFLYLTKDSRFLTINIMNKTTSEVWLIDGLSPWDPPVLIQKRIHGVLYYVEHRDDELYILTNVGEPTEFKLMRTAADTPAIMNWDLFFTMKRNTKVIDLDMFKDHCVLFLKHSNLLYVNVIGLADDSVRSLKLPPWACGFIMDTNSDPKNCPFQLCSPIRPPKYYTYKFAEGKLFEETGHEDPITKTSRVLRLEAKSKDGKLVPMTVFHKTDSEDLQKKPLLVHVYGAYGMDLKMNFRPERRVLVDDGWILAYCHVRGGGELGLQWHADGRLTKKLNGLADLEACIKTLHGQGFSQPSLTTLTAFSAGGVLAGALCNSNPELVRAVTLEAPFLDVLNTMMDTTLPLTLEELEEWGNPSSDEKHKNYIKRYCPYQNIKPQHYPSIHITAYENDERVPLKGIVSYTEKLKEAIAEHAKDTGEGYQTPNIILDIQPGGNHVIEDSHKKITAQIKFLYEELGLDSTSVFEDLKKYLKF

inhibition, inactive:
NC(=O)c1cc2ccccc2o/c1=N/NC(=O)c1cccc(F)c1 11.6%
O=C(CSc1ncnc2sccc12)N1CCN(C(=O)c2cccs2)CC1 6.26%
NC(=O)COc1ccc(/C=N/NC(=O)C2CCCN2S(=O)(=O)c2ccc(Cl)cc2)cc1 (stereo not given) 11%
COc1cc(C)cc(CN2CCC(Cc3ccccc3)CC2)c1O -5.3%
Nc1ccc(-c2nnc(-c3ccccc3)o2)cc1 2.86%
CC(C)N(Cc1ccccc1)C(=O)COC(=O)c1cnccn1 -8.35%
CN(NS(=O)(=O)c1cccs1)c1ncc(C(F)(F)F)cc1Cl -0.65%
Cc1ccc(C(C)NC(=O)Cn2nc(C)c([N+](=O)[O-])c2C)cc1 (stereo not given) 11.6%
CS(=O)(=O)N(CC(=O)N1CCOCC1)c1cccc(Cl)c1Cl 1.45%
COc1ccc(OC)c(CN2CCN(C(=O)CNC(=O)c3cc(C)cc(C)c3)CC2)c1 5.26%
N=c1n(Cc2ccc(Cl)cc2)c2ccccc2n1CC(O)c1ccco1 (stereo not given) 16.6%
O=C(c1ccc(F)cc1)N1CCC(C(=O)N2CCN(S(=O)(=O)c3ccccc3Br)CC2)CC1 5.69%
O=C(OCC1OC(Oc2ccc(O)cc2)C(O)C(O)C1O)c1ccccc1 (stereo not given) 9.62%
Cc1ccc(S(=O)(=O)C2C(=O)NC3(C)CC2c2ccccc2O3)cc1 (stereo not given) -1.08%
COc1ccc(CC(=O)N[C@@H](CCSC)c2nc3ccccc3[nH]2)cc1 5.96%
CCc1nc2ccc(C(=O)N3CCN(c4cccc(Cl)c4)CC3)cc2nc1CC -11.3%
CC(Sc1nc2c([nH]c3ccccc32)c(=O)n1C)c1ccccc1 (stereo not given) -0.13%
COC(CNC(=O)Cn1ncc2ccsc2c1=O)OC 6.98%
COc1ccc(C2NC(=O)C(=O)/C2=C(\O)c2ccc(Cl)cc2)cc1OC (stereo not given) 2.96%
O=C(CCCCCN1C(=O)c2cccc3cccc(c23)C1=O)NCc1ccco1 5.95%
Cc1ccccc1NC(=O)C1CCCN(C(=O)NCc2ccccc2)C1 (stereo not given) 10.1%
CCN1C(=O)/C(=C\N2CCN(c3cccc(Cl)c3)CC2)SC1=S 23.1%
O=C(Nc1ccc([N+](=O)[O-])cc1)C1CC12CCC2 (stereo not given) 1.87%
O=C(CN1CCN(c2ccc(F)cc2)CC1)Nc1ccccc1 9.77%
O=C(c1cccc(F)c1)N1CCN(c2ccc([N+](=O)[O-])c(N3CCCCC3)c2)CC1 16.6%
CCC(=O)Nc1cc(C(F)(F)F)ccc1N1CCCC1 8.09%
CCNc1c(NS(=O)(=O)c2ccc(C3CCCCC3)cc2)c(=O)oc2ccccc12 10.3%
COc1ccc(-c2cc(C(=O)Nc3ccccc3O)c3ccccc3n2)cc1 15.1%
CC1CCN(C(=O)c2ccc3c(=O)n4c(nc3c2)CCCCC4)CC1 10.4%
Cc1cc(-c2nnc(SCC(=O)Nc3ccc(F)cc3)n2N)n[nH]1 -0.73%
CN1C(=O)c2cccc3c(N)ccc(c23)C1=O 14.4%
Cc1cc(C(=O)NCCc2ccc(Cl)cc2)c(C)o1 6.11%
COc1ccccc1C(=O)NCc1nnc(SC(C)C(=O)Nc2nccs2)n1C (stereo not given) -8.82%
CC(C)Oc1ccc(Oc2ccc(C(F)(F)F)cn2)cc1 14.7%
Clc1cccc(CN2COc3c(cc(Cl)c4cccnc34)C2)c1 2.86%
CCOc1ccc(N2C(=O)/C(=C/c3ccc(C)o3)N(C)C2=S)cc1 6.35%
Cc1ncn(C23CC4CC(CC(O)(C4)C2)C3)n1 3.85%
CCOC(=O)c1cnc(Nc2nc3ccccc3o2)nc1CSC(=S)N1CCCCC1 -5.51%
O=C(CNC(=O)c1ccc(F)cc1)c1ccccc1 -2.4%
CCN(C[C@H]1N[C@@](CC)(C(=O)OC)[C@H]2C(=O)N(Cc3ccccc3)C(=O)[C@@H]12)S(=O)(=O)c1ccccc1 16.9%
COC(=O)[C@]1(Cc2ccccc2)N[C@H](CN(C)S(=O)(=O)c2ccc(OC(F)(F)F)cc2)[C@@H]2C(=O)N(Cc3ccccc3)C(=O)[C@@H]21 8.99%
CC1CCC2(CC1)NC(=O)N(Cc1nnc(-c3cccs3)o1)C2=O (stereo not given) 11.6%
O=C(NCC(=O)N1CCN(c2ccccc2F)CC1)c1cccs1 3.72%
Cc1cccc2nc(CNc3ccc(F)cc3)cn12 -2.47%
CCC/C(C)=N\Nc1nc2c(c(=O)n(C)c(=O)n2C)n1C 11.5%
CC(C)Cc1nc(N2CCOCC2)c(C#N)c2c1CCC2 2.59%

inhibition, active:
CN1CCN(c2ccc(NC(=O)COc3ccc(Cl)cc3Cl)cc2)CC1 54.8%
CC(=O)Nc1ccc(S(=O)(=O)Nc2ccc(N3CCCCC3)cc2)cc1 59.6%
CCN1/C(=C\c2ccc3ccccc3[n+]2CC)Sc2cc(C)ccc21 52.8%
CNCC[C@H](Oc1ccc(C(F)(F)F)cc1)c1ccccc1 59%
O=C(c1cc(C(=O)N2CCN(c3ccc(F)cc3)CC2)cc([N+](=O)[O-])c1)N1CCN(c2ccc(F)cc2)CC1 43.4%
Cn1c(CCN2CCCCCC2)nc2cc(NC(=O)Nc3ccccc3)ccc21 53%
O=C1N=C(N2CCc3ccccc3C2)S/C1=C\c1ccc(O)cc1 47.4%
Cc1ccc(NS(=O)(=O)c2ccc(N/N=C/c3ccccc3OCC(=O)O)c([N+](=O)[O-])c2)c(C)c1 49.9%
CC(C)n1cnc2c(NCc3ccccc3)cc(N[C@@H](CO)Cc3ccccc3)cc21 62%
O=C(NCc1ccccn1)c1ccc2nc(-c3ccco3)c(-c3ccco3)nc2c1 46.4%
CC(=O)N1CCN(c2ccc(NCc3ccc(C(C)C)cc3)cc2)CC1 66.9%
CCN1C(=O)/C(=C\N2CCN(c3ccccc3)CC2)SC1=S 49.4%
O=C(c1cccc(C(=O)N2CCN(c3ccc(F)cc3)CC2)c1)N1CCN(c2ccc(F)cc2)CC1 62.3%
CC(C)CCNc1nc(N2CCCC2)c2c(c1C#N)CCN(C)C2 55.6%
